# Measurements reported in PubChem BioAssay AID1259343 (VanderVen Lab, College of Veterinary Medicine, Cornell …, 2017).
# About 2,900 (47%) of roughly 6,200 compounds were called active. Rule as the data show it: active = inhibition above about 50%; inactive = the rest. The set was probably picked from earlier hits. The list shows a part of the results.
# Test: Mycobacterium tuberculosis growth inhibition, primary screen (AID 1259343)
# Details: inhibition: at 10 µM, hits give high values; outcome: 10 uM
row,Compound,inhibition
1,CC(=O)CSc1ncnc2sc3c(c12)CCC(C)C3 (centres undefined),2.69% (inactive)
2,O=C(NCC(=O)N1CCN(Cc2ccc(OC(F)(F)F)cc2)CC1)c1ccco1,94.3% (active)
3,c1csc(-c2nc(COc3ccc4c(c3)CCC4)co2)c1,-21.4% (inactive)
4,CCC(C)N=Cc1c(NCc2ccco2)nc2c(C)cccn2c1=O (centres undefined),4.74% (inactive)
5,Cc1ccn2c(=O)nc(SCc3ccc(Cl)c(Cl)c3)nc2c1,59% (active)
6,C=C(C)CSc1nnc2c(n1)[nH]c1ccccc12,61.6% (active)
7,Cc1c(C#N)c2nc3ccccc3n2c(=O)/c1=C/Nc1ccc(F)cc1,-33.8% (inactive)
8,COc1ccc(C2(C(=O)Nc3nc(C)c(C)s3)CCCCC2)cc1,91.6% (active)
9,CC(C)CCOc1ccc(C=C(C#N)C#N)cc1,51.5% (active)
10,O=C(NCCOc1ccc(C(F)(F)F)cc1)C1CSc2ccccc2O1 (centres undefined),77.1% (active)
11,CN(CC(F)(F)C(F)F)S(=O)c1ccc2ccccc2c1 (centres undefined),49% (inactive)
12,CCOC(=O)COc1ccc2c(=O)c(-c3ccccc3)c(C)oc2c1,41.9% (inactive)
13,COc1ccc(NC(=O)c2ccc(-c3ccc(C(C)=O)cc3)o2)cn1,-28.8% (inactive)
14,O=c1[nH]c(CN2CCCC2c2cccs2)nc2scc(-c3ccco3)c12 (centres undefined),85% (active)
15,Cc1nn(C(=O)C(C)N2C(=O)c3ccccc3C2=O)c(C)c1Br (centres undefined),14.3% (inactive)
16,N=C1C2=C3Sc4ccccc4N3CCCC2=NN1c1ccc(Cl)cc1,13.7% (inactive)
17,O=C(O)C1Nc2c(Cl)cc(Cl)cc2C2C=CCC12 (centres undefined),101% (active)
18,COc1cncc(-c2ccc(NC(C)=O)cc2)c1,85% (active)
19,CN(Cc1nc(COc2ccccc2)no1)CC1(c2ccccc2)CC1(C)C (centres undefined),42.2% (inactive)
20,CNC(=O)C(C#N)C(=O)c1sc(-c2ccc(Cl)s2)nc1C (centres undefined),54.5% (active)
21,COc1ccc(-c2cc(NC(=O)C3CC3)ccc2OC)cc1,93.7% (active)
22,O=C1c2ccc([N+](=O)[O-])cc2C(=O)N1CNc1ccc2c(c1)oc1ccccc12,86.3% (active)
23,CCOC(=O)c1nnc2n(c1=O)CCN2c1ccc(OC)cc1,31.9% (inactive)
24,Cc1c(C(=O)NCc2ccccc2C(F)(F)F)sc(=O)n1Cc1cccc(C(F)(F)F)c1,18.8% (inactive)
25,O=C(O)C1Nc2ccc3ccccc3c2C2C=CCC12 (centres undefined),16.2% (inactive)

row,Compound,inhibition
1,COc1ccc(N2COc3cc4c(cc3C2)OCO4)cc1,87.2% (active)
2,CC(C)c1nc(Cn2ccnc2-c2ccc(C3CCCCO3)s2)no1 (centres undefined),-7.76% (inactive)
3,CC(=O)Nc1cccc(OCc2ccc(F)cc2)c1,92.5% (active)
4,O=C(Nc1ccc(-c2cnc(C3CC3)o2)cc1)C1CCCC1,-17.9% (inactive)
5,O=C(CN1CCCc2cc(F)ccc21)NCc1ccco1,44% (inactive)
6,Cc1cc(C(C)(C)CC(C)(C)C)ccc1OCCOCC[N+](C)(C)Cc1ccccc1,87.5% (active)
7,Cc1csc(C(C#N)C(=O)Nc2ccccc2)n1 (centres undefined),-32.9% (inactive)
8,O=C(c1cc(COc2cccc(C(F)(F)F)c2)on1)N1CCCC(CCCO)C1 (centres undefined),47.5% (inactive)
9,Cc1cc(NC(=O)c2cccc(F)c2)n(-c2nc3c(c(=O)[nH]2)CCC3)n1,101% (active)
10,N#CC(C(=S)Nc1ccccc1)=C1NN=C2CCCCCN21,41.7% (inactive)
11,O=S(=O)(/C=C/c1ccccc1)NC1CCCCC1,17% (inactive)
12,Nc1ccc(-c2ccc(-c3nc(CCCc4ccccc4)no3)cn2)cn1,59.3% (active)
13,N#Cc1ccc(NC(=O)Cc2ccc(Cl)c(Cl)c2)cc1,17.6% (inactive)
14,CC(c1ccc(Cl)cc1)N(C)C(=O)c1ccc[nH]1 (centres undefined),-3.09% (inactive)
15,Cn1ccnc1Sc1nc(-c2ccccn2)nc2scc(-c3ccccc3)c12,77.2% (active)
16,c1ccc(-c2noc(N3CCCCC3)c2CNCc2ccc3c(c2)OCO3)cc1,83.5% (active)
17,COc1c(N2CCNC(C)C2)c(F)cc2c(=O)c(C(=O)O)cn(C3CC3)c12 (centres undefined),98% (active)
18,Clc1ccc(C=NOCc2nnc(-c3ccccc3Br)o2)cc1Cl,50.2% (active)
19,O=C(Nc1ncc(SCCN2CCCC2)s1)[C@]1(c2ccc(S(=O)(=O)C3CC3)cc2)C[C@H]1C1CCCCC1,17.1% (inactive)
20,CS(=O)(=O)c1nc(-c2ccc(F)cc2)cc(C(F)(F)F)n1,101% (active)
21,Clc1ccc(Sc2ncccn2)cc1,2.73% (inactive)
22,Clc1ccccc1C1CCN(Cc2nc(-c3cccs3)no2)C1 (centres undefined),96.1% (active)
23,CC1CCN(S(=O)(=O)N2CC=C(c3c[nH]c4ccccc34)CC2)CC1,29.2% (inactive)
24,CCc1c(C)nc(-n2nc(C)cc2NC(=O)c2ccco2)[nH]c1=O,100% (active)
25,O=C(NCC(F)(F)F)c1cccc(Oc2ccccc2)c1,74.4% (active)

row,Compound,inhibition
1,COc1cc2c(cc1NC(=O)CC(C)=NNC=O)oc1ccccc12,95.5% (active)
2,CC(C)c1ccc(C(=O)Nc2sccc2C(=O)N2CCCC2)cc1,16.5% (inactive)
3,O=C(Nc1cccc(-c2cccc(F)c2)c1)C1CCN(CC2CCOC2)CC1 (centres undefined),19.5% (inactive)
4,COc1cccc(-c2ccccc2NC(=O)C2CCN(Cc3cc4ccccc4[nH]3)CC2)c1,17.3% (inactive)
5,Clc1cncc(Oc2ccc3c(C4CC4)noc3n2)c1,78.7% (active)
6,Cc1ccc(-n2c(SCC(=O)N3CCNC3=O)nc3sc4c(c3c2=O)CCC4)c(C)c1,91.2% (active)
7,CC(C)C(C)CNC(=O)N1CCN(c2ccc(Cl)cn2)CC1 (centres undefined),63.1% (active)
8,O=C(O)c1cncnc1/C=C/c1ccccc1Br,3.04% (inactive)
9,CC(=O)c1ccc(OC(=O)COc2cccc(OCCC(C)C)c2)cc1,67.6% (active)
10,CCCCc1ccc(Nc2nnc(SCC(=O)NC3CCCC3)s2)cc1,86% (active)
11,CS(=O)(=O)c1ccc(CCNc2ccc(Cl)c(C#N)n2)cc1,24.5% (inactive)
12,Cc1cc(=O)[nH]c(-n2nc(-c3cccs3)cc2NC(=O)c2cccs2)n1,98.9% (active)
13,CN(Cc1nc(COc2ccccc2)no1)CC1Cc2ccccc2O1 (centres undefined),53.6% (active)
14,Fc1ccccc1-c1nc(-c2ccc(Br)o2)no1,28.8% (inactive)
15,COc1ccc(-c2cc(C(=O)O)n3nc(C(C)(C)C)cc3n2)cc1,53.5% (active)
16,CCNC(=O)c1ccc([N+](=O)[O-])o1,15.7% (inactive)
17,Fc1ccc(CNc2ncnc3c2cnn3-c2ccc(F)cc2)cc1,-7.37% (inactive)
18,Cc1cn2nc(NC3CCCCCCC3)sc2n1,-9.07% (inactive)
19,O=C1/C(=C/c2csnn2)CCOc2cc(Br)ccc21,32.8% (inactive)
20,CC(=O)Nc1ccc(NC(=O)Cn2nc(C)c([N+](=O)[O-])c2C)cc1,92.6% (active)
21,Cc1nc2cc(NC(=O)C3(C)CCc4c(C)c(O)c(C)c(C)c4O3)ccc2s1 (centres undefined),68.5% (active)
22,COc1cccc(C=CC(=O)c2ccc(N3CCCC3=O)cc2)c1OC,40% (inactive)
23,CCCc1cc(=O)[nH]c(SCCOc2ccc(Br)cc2)n1,18.1% (inactive)
24,COc1ccc(NC(=O)c2sc(=O)n(Cc3ccc(OC(F)(F)F)cc3)c2C)cc1,55.9% (active)
25,CC(NC(=O)COc1ccccc1)c1ccccc1Cl (centres undefined),85.4% (active)

row,Compound,inhibition
1,O=c1oc2ccc(O)cc2s1,83.8% (active)
2,CC(C)c1nc2c(c(=O)c3ccccc3n2C)c(=O)n1-c1ccccc1,-10.5% (inactive)
3,CN(C1CCCCC1)S(=O)(=O)N1CCN(c2cccc(F)c2C#N)CC1,10.2% (inactive)
4,Cc1nc(N2CCCC(C)C2)c2cnn(-c3ccc(F)cc3)c2n1 (centres undefined),23.5% (inactive)
5,COCCN=c1scc(-c2ccco2)n1N=Cc1cc(Br)c(O)c(OC)c1,15.7% (inactive)
6,O=C(Cc1cccc(Cl)c1)N1CCOC(COCc2ccccc2F)C1 (centres undefined),30.4% (inactive)
7,C=CCn1cnc2c(c1=O)c1nc3ccccc3nc1n2CCC(C)C,12.7% (inactive)
8,Clc1ccc(-c2csc3ncnc(Sc4nnnn4C4CC4)c23)cc1,-14.2% (inactive)
9,CNC(=S)Nc1ccc(Oc2ccc(NC(=S)NC)cc2)cc1,79.6% (active)
10,COc1ccc(N2C(=O)C(c3c(C(C)C)[nH]n(-c4ccc(Cl)cc4)c3=O)=C(N3CCC(C)CC3)C2=O)c(OC)c1,39% (inactive)
11,CC(C)C(=O)Nc1ccc(Sc2nncs2)cc1,89.1% (active)
12,c1ccc(-c2noc(CN3CCCC(c4ccccc4)C3)n2)cc1 (centres undefined),inactive
13,O=c1ccc(-c2cccc(Br)c2)nn1Cc1ccccc1,22.6% (inactive)
14,CC(C)c1ccc(-c2nnc(N)s2)cc1,72.1% (active)
15,O=[N+]([O-])c1ccc(C=NNc2ccc(Cl)c(Cl)c2)o1,93.2% (active)
16,CCCn1c(C2CCCCC2)nc2c(c(=O)c3ccccc3n2C)c1=O,12.9% (inactive)
17,CCCCCCCCc1ccc(CCC(N)(CO)CO)cc1,92% (active)
18,CC1CCC(N(C)C(=O)NCc2ncc(-c3ccccc3)o2)CC1 (centres undefined),76.1% (active)
19,CC1(C)Oc2ccc(NC(=O)c3ccnc(NC4CC4)c3)cc2O1,-11.8% (inactive)
20,O=C(c1csc(COc2ccc(F)cc2F)n1)N1CCCC1,-0.05% (inactive)
21,C=CCC(=O)N1CCC(C(=O)Nc2ccc(-c3cccc(C)c3)cc2)CC1,91.9% (active)
22,FC(F)(F)c1nnc2n1Nc1nc3ccccc3nc1S2,100% (active)
23,Cc1ccc(-c2c(C)nn3c(NCCc4ccccc4)cc(C)nc23)cc1,-2.64% (inactive)
24,O=C(CC1CCCC1)N1CC=C(c2ccc(O)cc2)CC1,41% (inactive)
